{
  "source": "PubChem BioAssay",
  "data": [
    {"assay": "Primary imaging screen for DUSP6 inhibitors that restore phospho-Erk in transfected HeLa cells, chemical complementation (AID 609)", "conditions": "HeLa MKP-3 transfected, phospho-Erk imaging KS statistic; measured here: cell density z-score; at 10 µM; cells stimulated with TPA for 15 min", "values": [
      {"smiles": "Cc1cc(NC(CC(C)C)C(=O)O)nc(Cc2ccccc2)n1", "note": "(stereo not given)", "z-score": -0.0865},
      {"smiles": "CSc1nc2[nH]c3c(c2c2nnnn12)CCCC3", "z-score": 0.625},
      {"smiles": "CCOc1ccc(N2C(=O)CC(N)C2=O)cc1", "note": "(stereo not given)", "z-score": -0.139},
      {"smiles": "Cc1nn2cnc3sc4c(c3c2nc1=O)CCCC4", "z-score": 0.522},
      {"smiles": "Nc1c(C(=O)NCc2ccco2)sc2nc(N3CCOCC3)c3c(c12)CCCC3", "z-score": -0.827},
      {"smiles": "CC(NC(=O)Nc1ccc(O)cc1)(C(F)(F)F)C(F)(F)F", "z-score": -0.386},
      {"smiles": "Cc1cccc(-c2nnc3n2N=C(c2ccccc2)CS3)c1", "z-score": 0.462},
      {"smiles": "N#Cc1nc(COc2ccccc2)oc1N1CCCC1", "z-score": -0.447},
      {"smiles": "COCCn1c(SCc2c(F)cccc2Cl)nc2c1c(=O)[nH]c(=O)n2C", "z-score": 1.7},
      {"smiles": "Cn1c(=O)[nH]c(=O)c2c1nc(Br)n2CCSc1nnnn1-c1ccccc1", "z-score": -0.541},
      {"smiles": "Cn1c(N)c(C#N)c(C#N)c1-c1ccccc1", "z-score": -0.336},
      {"smiles": "CCOC(=O)CC(=O)CSc1nnc2sc3ccccc3n12", "z-score": 0.311},
      {"smiles": "CCc1nc(NC2CCCCC2)c(C#N)c2c1COC(C)(C)C2", "z-score": 0.843},
      {"smiles": "CCc1nc(N2CCOCC2)c(C#N)c2c1CCCC2", "z-score": 0.0216},
      {"smiles": "COC(=O)c1ccc(C2/C(=C(\\O)c3ccc4c(c3)OCCO4)C(=O)C(=O)N2CCCN(C)C)cc1", "note": "(stereo not given)", "z-score": -1.2},
      {"smiles": "C=CCOc1ccc(/C(O)=C2/C(=O)C(=O)N(CCCN3CCOCC3)C2c2ccccc2)cc1", "note": "(stereo not given)", "z-score": 0.832},
      {"smiles": "Cc1cc(=O)oc2ccc(OCC(=O)N3CCc4ccccc43)cc12", "z-score": -1.93},
      {"smiles": "Cc1ccc(NC(=O)Cn2nc(C)c3ccccc3c2=O)cc1", "z-score": 1},
      {"smiles": "O=C(c1ccccc1)n1c(=S)nc2ccccn21", "z-score": 0.295},
      {"smiles": "CCC(C)Nc1nc(OC)nc(N(C)C#N)n1", "note": "(stereo not given)", "z-score": 0.721},
      {"smiles": "Cc1[nH]nc(-c2ccc(O)cc2O)c1Oc1ccccc1", "z-score": 1.43},
      {"smiles": "O=C(NCCC1=CCCCC1)c1ccc(=O)oc1", "z-score": -0.394},
      {"smiles": "c1ccc(-n2ncc3c(N4CCCC4)ncnc32)cc1", "z-score": 0.427},
      {"smiles": "Cc1cc2c(c(=O)o1)C(CC(C)C)C(C#N)=C(N)O2", "note": "(stereo not given)", "z-score": -0.228},
      {"smiles": "O=c1cc(-c2ccco2)nc(-c2cccs2)o1", "z-score": -0.166},
      {"smiles": "O=C(Nc1nnc(SCc2ccccc2F)s1)c1ccco1", "z-score": -0.259},
      {"smiles": "CCN(CC)CCCN1C(=O)C(=O)/C(=C(/O)c2ccc(OC)cc2)C1c1ccco1", "note": "(stereo not given)", "z-score": 0.516},
      {"smiles": "Cn1c(=O)[nH]c2cc(Cl)cnc21", "z-score": 0.823},
      {"smiles": "C[N+]1(CCNC(=O)/C=N/O)CCCCC1", "z-score": -1.04},
      {"smiles": "COC(=O)c1ccc(C2/C(=C(\\O)c3cccc(OC)c3)C(=O)C(=O)N2CCCN(C)C)cc1", "note": "(stereo not given)", "z-score": 0.797},
      {"smiles": "Cc1cc(=O)oc(C)c1C(=O)n1nc(C)c2c1C[C@@H]1[C@H]2C1(C)C", "z-score": 0.489},
      {"smiles": "CCN(CC)CCNc1ncnc2c1[nH]c1ccc(OC)cc12", "z-score": 1.23},
      {"smiles": "Cn1c(=O)c2c(nc(Br)n2CCSc2nc3ccccc3o2)n(C)c1=O", "z-score": -0.0761},
      {"smiles": "CCc1ccc(-c2cn3nc(C)c(C)nc3n2)cc1", "z-score": 0.256},
      {"smiles": "CCOC(=O)CSc1nc(N)c(C(=O)Nc2ccc(N(C)C)cc2)s1", "z-score": -1.17},
      {"smiles": "CCN(CC)Cc1cc(C(C)=O)ccc1OCC(C)C", "z-score": -0.466},
      {"smiles": "Cn1c(NCc2ccccc2)nc2c1c(=O)n(Cc1ccc(Br)cc1)c(=O)n2C", "z-score": 0.333},
      {"smiles": "CC12CCC(=O)N1c1c(sc3nc(N4CCOCC4)c4c(c13)CCCC4)C(=O)N2", "note": "(stereo not given)", "z-score": -0.444},
      {"smiles": "CCOc1ccc(-c2nc(C#N)c(N3CCN(CC)CC3)o2)cc1", "z-score": 0.554},
      {"smiles": "NC(=O)CSc1nnc2n(-c3ccccc3)c(=O)c3c4c(sc3n12)CCCCC4", "z-score": -0.963}
    ]},
    {"assay": "Primary imaging screen for DUSP6 inhibitors that restore phospho-Erk in transfected HeLa cells, chemical complementation (AID 609)", "conditions": "HeLa MKP-3 transfected, phospho-Erk imaging KS statistic; measured here: nuclear c-Myc green intensity z-score; at 10 µM; cells stimulated with TPA for 15 min", "values": [
      {"smiles": "Cc1cc(NC(CC(C)C)C(=O)O)nc(Cc2ccccc2)n1", "note": "(stereo not given)", "z-score": -1.02},
      {"smiles": "CSc1nc2[nH]c3c(c2c2nnnn12)CCCC3", "z-score": 0.274},
      {"smiles": "CCOc1ccc(N2C(=O)CC(N)C2=O)cc1", "note": "(stereo not given)", "z-score": 1.28},
      {"smiles": "Cc1nn2cnc3sc4c(c3c2nc1=O)CCCC4", "z-score": -0.702},
      {"smiles": "Nc1c(C(=O)NCc2ccco2)sc2nc(N3CCOCC3)c3c(c12)CCCC3", "z-score": 1.22},
      {"smiles": "CC(NC(=O)Nc1ccc(O)cc1)(C(F)(F)F)C(F)(F)F", "z-score": 1.06},
      {"smiles": "Cc1cccc(-c2nnc3n2N=C(c2ccccc2)CS3)c1", "z-score": -0.93},
      {"smiles": "N#Cc1nc(COc2ccccc2)oc1N1CCCC1", "z-score": 1.68},
      {"smiles": "COCCn1c(SCc2c(F)cccc2Cl)nc2c1c(=O)[nH]c(=O)n2C", "z-score": -2.3},
      {"smiles": "Cn1c(=O)[nH]c(=O)c2c1nc(Br)n2CCSc1nnnn1-c1ccccc1", "z-score": -0.392},
      {"smiles": "Cn1c(N)c(C#N)c(C#N)c1-c1ccccc1", "z-score": -0.891},
      {"smiles": "CCOC(=O)CC(=O)CSc1nnc2sc3ccccc3n12", "z-score": 0.752},
      {"smiles": "CCc1nc(NC2CCCCC2)c(C#N)c2c1COC(C)(C)C2", "z-score": -0.37},
      {"smiles": "CCc1nc(N2CCOCC2)c(C#N)c2c1CCCC2", "z-score": 0.691},
      {"smiles": "COC(=O)c1ccc(C2/C(=C(\\O)c3ccc4c(c3)OCCO4)C(=O)C(=O)N2CCCN(C)C)cc1", "note": "(stereo not given)", "z-score": -0.278},
      {"smiles": "C=CCOc1ccc(/C(O)=C2/C(=O)C(=O)N(CCCN3CCOCC3)C2c2ccccc2)cc1", "note": "(stereo not given)", "z-score": -1.64},
      {"smiles": "Cc1cc(=O)oc2ccc(OCC(=O)N3CCc4ccccc43)cc12", "z-score": 0.803},
      {"smiles": "Cc1ccc(NC(=O)Cn2nc(C)c3ccccc3c2=O)cc1", "z-score": -0.268},
      {"smiles": "O=C(c1ccccc1)n1c(=S)nc2ccccn21", "z-score": -2.19},
      {"smiles": "CCC(C)Nc1nc(OC)nc(N(C)C#N)n1", "note": "(stereo not given)", "z-score": 0.541},
      {"smiles": "Cc1[nH]nc(-c2ccc(O)cc2O)c1Oc1ccccc1", "z-score": -0.0429},
      {"smiles": "O=C(NCCC1=CCCCC1)c1ccc(=O)oc1", "z-score": -0.165},
      {"smiles": "c1ccc(-n2ncc3c(N4CCCC4)ncnc32)cc1", "z-score": 1.25},
      {"smiles": "Cc1cc2c(c(=O)o1)C(CC(C)C)C(C#N)=C(N)O2", "note": "(stereo not given)", "z-score": -0.296},
      {"smiles": "O=c1cc(-c2ccco2)nc(-c2cccs2)o1", "z-score": -0.514},
      {"smiles": "O=C(Nc1nnc(SCc2ccccc2F)s1)c1ccco1", "z-score": -0.419},
      {"smiles": "CCN(CC)CCCN1C(=O)C(=O)/C(=C(/O)c2ccc(OC)cc2)C1c1ccco1", "note": "(stereo not given)", "z-score": 0.587},
      {"smiles": "Cn1c(=O)[nH]c2cc(Cl)cnc21", "z-score": -0.334},
      {"smiles": "C[N+]1(CCNC(=O)/C=N/O)CCCCC1", "z-score": 0.313},
      {"smiles": "COC(=O)c1ccc(C2/C(=C(\\O)c3cccc(OC)c3)C(=O)C(=O)N2CCCN(C)C)cc1", "note": "(stereo not given)", "z-score": -1.05},
      {"smiles": "Cc1cc(=O)oc(C)c1C(=O)n1nc(C)c2c1C[C@@H]1[C@H]2C1(C)C", "z-score": 0.72},
      {"smiles": "CCN(CC)CCNc1ncnc2c1[nH]c1ccc(OC)cc12", "z-score": -0.0798},
      {"smiles": "Cn1c(=O)c2c(nc(Br)n2CCSc2nc3ccccc3o2)n(C)c1=O", "z-score": 0.135},
      {"smiles": "CCc1ccc(-c2cn3nc(C)c(C)nc3n2)cc1", "z-score": -1.56},
      {"smiles": "CCOC(=O)CSc1nc(N)c(C(=O)Nc2ccc(N(C)C)cc2)s1", "z-score": 1.84},
      {"smiles": "CCN(CC)Cc1cc(C(C)=O)ccc1OCC(C)C", "z-score": 0.382},
      {"smiles": "Cn1c(NCc2ccccc2)nc2c1c(=O)n(Cc1ccc(Br)cc1)c(=O)n2C", "z-score": 0.526},
      {"smiles": "CC12CCC(=O)N1c1c(sc3nc(N4CCOCC4)c4c(c13)CCCC4)C(=O)N2", "note": "(stereo not given)", "z-score": 1.24},
      {"smiles": "CCOc1ccc(-c2nc(C#N)c(N3CCN(CC)CC3)o2)cc1", "z-score": 0.103},
      {"smiles": "NC(=O)CSc1nnc2n(-c3ccccc3)c(=O)c3c4c(sc3n12)CCCCC4", "z-score": 1.04}
    ]}
  ]
}
